FEN1 inhibitor: qHTS Assay for the Inhibitors of Human Flap endonuclease 1 (FEN1) | P39748 | Recombinant FEN1 flap cleavage, fluorescence, 15 min | Potency, µM (highest dose often 114 µM), inactives show at the highest dose activity change, negative = inhibition, most hits filed as inhibitors | actives 0.35% (n = 390,000) | AID 588795, 2011; note: nearly all actives have a fitted effect of over 65% in size
Target sequence (P39748 whole entry, looked up): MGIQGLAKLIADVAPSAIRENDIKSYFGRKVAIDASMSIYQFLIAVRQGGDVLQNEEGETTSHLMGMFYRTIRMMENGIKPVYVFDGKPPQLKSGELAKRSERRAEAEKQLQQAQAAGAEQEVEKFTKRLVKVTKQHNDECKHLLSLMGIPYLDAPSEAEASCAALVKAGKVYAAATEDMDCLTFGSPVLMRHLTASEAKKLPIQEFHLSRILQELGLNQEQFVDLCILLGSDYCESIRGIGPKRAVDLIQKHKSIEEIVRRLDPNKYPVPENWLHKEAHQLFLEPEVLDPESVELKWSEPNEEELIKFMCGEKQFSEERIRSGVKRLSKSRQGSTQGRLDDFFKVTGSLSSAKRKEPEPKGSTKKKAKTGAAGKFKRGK
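FEN1 at 10 nM preincubated with compounds 15 min at room temperature, then flap DNA substrate added at 50 nM final. Signal read at 0 and 15 min; concentration-response fitted with four-parameter Hill equation.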
APE1 inh: qHTS Assay for Inhibitors of the Human Apurinic/apyrimidinic Endonuclease 1 (APE1); DNA repair nuclease/redox regulator APEX1 (Homo sapiens), P27695; recombinant APE1, TAMRA/BHQ-2 abasic DNA cleavage fluorescence; Potency, µM (series often up to 65.8 µM), inactives show at the top dose activity change, negative = inhibition, hits mostly inhibitors; actives 0.35% (n = 350,000); AID 2517, 2012;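 note: plate controls were vehicle for no effect and reference inhibitor for full effect; nearly all actives have a fitted effect of over 55% in size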
Target sequence (P27695 whole entry, looked up): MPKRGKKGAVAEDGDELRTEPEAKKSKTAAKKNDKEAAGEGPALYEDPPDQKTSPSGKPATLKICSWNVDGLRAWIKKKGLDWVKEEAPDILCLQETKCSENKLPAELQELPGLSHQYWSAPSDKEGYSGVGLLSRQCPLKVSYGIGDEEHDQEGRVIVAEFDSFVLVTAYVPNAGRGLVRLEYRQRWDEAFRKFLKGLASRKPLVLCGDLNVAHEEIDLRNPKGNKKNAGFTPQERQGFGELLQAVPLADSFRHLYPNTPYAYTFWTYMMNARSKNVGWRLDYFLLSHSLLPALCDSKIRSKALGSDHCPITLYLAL
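Compound pre-exposure to 0.75 nM APE1, 15 min at ambient temperature. Reaction initiated with 50 nM TAMRA/BHQ-2 THF substrate, read immediately in kinetic mode, 525 nm excitation, 598 nm emission.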
RECQ1 helicase: qHTS Assay for Inhibitors of RecQ-Like Dna Helicase 1 (RECQ1). actives 0.54% (n = 240,000). Potency, µM (series often up to 57.3 µM), for inactives: at the top dose activity, negative = inhibition, hits mostly inhibitors. RECQ1 DNA unwinding, red fluorescence kinetic read;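 note: plate controls were vehicle for no effect and no enzyme for full effect; nearly all actives have a fitted effect of over 30% in size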
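50 nM RECQ1T1 preincubated 15 min with compound in Tris pH 8.0 buffer with MgCl2, DTT, Tween-20 and 2.5 ug/ml poly(dI-dC); started with 200 nM TAMRA/BHQ-2 forked duplex and 2 mM ATP. Unwinding read as fluorescence (525/598 nm), two reads 2 h apart.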
BLM inh: qHTS Assay for Inhibitors of Bloom's syndrome helicase (BLM). recombinant BLM DNA unwinding, fluorescence dequenching. Potency, µM (top dose mostly 56.1 µM), inactives show at the highest dose activity change, negative = inhibition, actives largely listed as inhibitors. actives 0.2% (n = 350,000);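 note: plate controls were vehicle for no effect and no enzyme for full effect; nearly all actives have a fitted effect of over 35% in size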
WRN helicase inh: qHTS for Inhibitors of WRN Helicase. Bifunctional 3'-5' exonuclease/ATP-dependent helicase WRN (Homo sapiens), Q14191. Potency, µM (series often up to 114 µM), for the others: at the highest dose activity change, negative = inhibition, most hits filed as inhibitors. actives 0.46% (n = 360,000). WRN helicase unwinding, fluorescent forked duplex, kinetic. AID 651768, 2012; note: nearly all actives have a fitted effect of over 55% in size
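Enzyme (20 nM final) and test compound sit together 15 min at room temperature before substrate addition. Substrate is a single-forked duplex oligonucleotide (100 nM) labelled with fluorophore and quencher, with 2 mM ATP; helicase unwinding raises red fluorescence, read kinetically.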
Numbers without * were called inactive; i = inactive; ? = inconclusive; nt = not tested or not shown; [ ] = another dose, or the depositor's remark. The list is not random: actives were taken first. Their share in the collection is about 0.87%. Calls come from the whole dose curve; as a rule, active = well fitted curve in the direction sought with a large enough effect; inconclusive = small, poorly fitted or top-dose-only effect, or another doubt; inactive = no such curve, though single readings can be large; an effect the other way counts as inactive or inconclusive. Unless noted, % is set by controls: 0 for no effect and ±100 for the full control effect; potency is the fitted concentration of half-maximal effect.

SMILES	FEN1 inhibitor	APE1 inh	RECQ1 helicase	BLM inh	WRN helicase inh
C=CC1=C(C)C2=NC1=CC1=NC(=CC3=NC(=CC4=NC(=C2)C(C)=C4CCC(=O)O)C(CCC(=O)O)=C3C)C(C=C)=C1C.[Zn]	nt	4.5µM*	13µM*	35µM*	nt
COc1ccc(NC(=O)CSc2sc3c(O)cc(=O)[nH]c3c2C#N)c(OC)c1	32µM*	1%	nt	?	?
CC[n+]1c(/C=C2\Sc3ccccc3N2C)ccc2cccc(C)c21	13µM*	-1%	?	63%	50µM*
Brc1ccc(-c2cn3c(n2)SCC3)cc1	-12%	1%	i	-2%	7%
N#Cc1c(-c2ccc(F)c(Br)c2)no[n+]1[O-]	nt	5%	nt	nt	nt
COc1ccc(-n2cccc2/C=C2/NC(=O)N(c3cccc(Cl)c3)C2=O)cc1	2%	0%	-8%	3%	-6%
COc1cc(-c2csc(N3CCOCC3)n2)cc(OC)c1OC	13%	-6%	i	-12%	6%
CCOC(=O)c1ccc(NC(=O)CN2C(=O)CC(c3ccc(C)c(C)c3)=Nc3ccccc32)cc1	-18%	nt	nt	-10%	nt
CCC(C)NC(=O)CCc1c(C)nc2cc(-c3ccc(OC)cc3OC)nn2c1C (centres undefined)	-3%	nt	nt	0%	nt
NC(=S)N=Nc1c(O)cc(O)c2[nH]c(=O)ccc12	13µM*	nt	nt	nt	16µM*
COc1cc2nc(N3CCOCC3)nc(NC3CCN(Cc4ccccc4)CC3)c2cc1OC	-10%	nt	nt	nt	nt
CC(=O)/C(N=Nc1ccc(C(=O)O)cc1[N+](=O)[O-])=C(\C)O	-5%	10µM*	i	4%	4%[11.6 µM]
CCC(O)c1nc2ccccc2n1Cc1cc(C)ccc1C (centres undefined)	-4%	nt	nt	1%	nt
Cc1csc(NC(=O)CSc2sc3c(O)cc(=O)[nH]c3c2C#N)n1	50µM*	8%	nt	-18%	40µM*
COc1cc(S(=O)(=O)NCCc2c(C)[nH]c3ccc(C)cc23)ccc1Br	-15%	nt	nt	-13%	nt
COc1c(-c2coc3cc4c(cc3c2=O)CC(OC(C)=O)C(C)(C)O4)ccc2c1C=CC(C)(C)O2 (centres undefined)	nt	22µM*	-5%	-3%	nt
COc1ccc(S(=O)(=O)/N=C2/NC(=O)/C(=C\c3ccco3)S2)cc1	2%	6%	-4%	6%	-27%[57.1 µM]
N#CC1=C(N)OC2=C(CCC/C2=C/c2ccoc2)C1c1ccoc1 (centres undefined)	nt	14µM*	22µM*	37%	nt
CCOC(=O)NC(=O)C(/C=N/c1sccc1C(=O)OC)=C(\C)O	1%	3%	14µM*	-1%	-24%
CC1(C)CC(=O)C(C(C2=C(O)CC(C)(C)CC2=O)c2ccc(Br)s2)C(=O)C1 (centres undefined)	-13%	-1%	-3%	-4%	22µM*
COc1ccccc1NC(=O)CSc1sc2c(O)cc(=O)[nH]c2c1C#N	50µM*	58%[12.4 µM]	nt	-20%	50µM*
O=C(O)c1cccc(-n2cccc2C=C2C(=O)c3ccccc3C2=O)c1	50µM*	?	-18%	-5%	?
CC1(C)CN(c2ccc(Br)cc2Br)C1=O	7%	1%	i	1%	-1%
O=C(O)CC1Sc2ccccc2NC1=O (centres undefined)	3%	12%	i	3%	-1%
COC(=O)c1ccc(NC(=O)CC2C(=O)N(c3ccc(Cl)cc3)C(=O)N2Cc2ccco2)cc1 (centres undefined)	-16%	nt	nt	-8%	nt
SMILES	FEN1 inhibitor	APE1 inh	RECQ1 helicase	BLM inh	WRN helicase inh
CN(C)c1ccc(N=Cc2ccnc3ccccc23)cc1	45µM*	nt	nt	nt	nt
O=[N+]([O-])c1cc2c(cc1/C=N/n1c(-c3ccccc3)n[nH]c1=S)OCO2	-5%	-2%	-13%	18µM*	-21%
CN(C)c1ccc(C=c2c3ccccc3n3c2c2ccccc2[n+]3C)cc1	32µM*	nt	nt	nt	10µM*
COc1cc(/C=C2/SC(=Nc3ccc(O)cc3)NC2=O)ccc1O	-33%	8%	-28%	-23%	50µM*
Cc1ccc(S(=O)(=O)N(C(=O)c2ccco2)c2cc3sc(=O)oc3c3ccccc23)cc1	-35%	-4%	i	-7%	56µM*
CCCSCCCNC(=O)C1CCN(c2nc3ccccc3nc2C(F)(F)F)CC1	14%	nt	nt	-1%	nt
COc1ccc(CCNC(=O)c2cc(-c3ccc(C)c(C)c3)nc3ccccc23)cc1OC	-6%	nt	nt	-10%	nt
CC1=C(C(=O)Nc2ccccc2)C(c2ccccn2)n2nc(SCc3ccccc3Cl)nc2N1 (centres undefined)	19%	nt	nt	-3%	nt
CCCn1c(CCl)nc2cc(S(=O)(=O)N3CCOCC3)ccc21	-1%	1%	nt	nt	9%
COc1ccc2c(=O)c3c(=O)n(Cc4ccco4)c(-c4ccco4)nc3oc2c1	?	?	2%	-26%	45µM*
Cc1cc2c(cc1S(=O)(=O)Nc1cccc(Cl)c1C)OCCN2C	26%	nt	nt	-2%	nt
COc1cc(/C=C2\SC(=Nc3ccccc3OC)NC2=O)ccc1O	?	-23%	nt	-9%	-11%
COc1cc(C(=O)Nc2nnc(-c3sccc3C)s2)cc(OC)c1OC	13%	0%	-6%	-11%	50µM*
OCc1ccccc1SSc1ccccc1CO	?	nt	nt	nt	14µM*
CC1=CC(C)(C)N2C(=O)C(=Nc3ccc(O)cc3)c3cccc1c32	?	?	-29%	32µM*	?
COc1ccc(Cl)cc1NC(=O)CN(c1cccc(C)c1C)S(C)(=O)=O	-4%	nt	nt	-6%	nt
COC1=C(N)C(=O)c2nc(C)ccc2C1=O	?	nt	nt	nt	-33%
Oc1c(Br)cc(/C=N/Nc2ccc(Cl)nn2)cc1Br	?	31%	nt	-7%	45µM*
Cc1ccc(-c2nc3cc(C(C)C)ccc3o2)cc1NC(=O)c1cc([N+](=O)[O-])ccc1N1CCOCC1	8%	nt	nt	-7%	nt
C#CCOCCOCCOCCNc1nc(N2CCN(C(=O)CCCCCCCCCCNC(=O)[C@@H](CCSC)n3cc(CCO)nn3)CC2)nc(N2CCN(C(=O)CCCCCCCCCCNC(=O)[C@H]([C@@H](C)CC)n3cc(CCCCCN)nn3)CC2)n1	79µM*	?	nt	nt	?
CC(=O)N1CCc2cc(Br)cc(S(=O)(=O)N3CCC(C(=O)Nc4ccc(C(C)C)cc4)CC3)c21	89µM*	nt	nt	-5%	nt
COc1cccc(CNC(=O)COC(=O)c2ccc(S(C)(=O)=O)c([N+](=O)[O-])c2)c1	-5%	nt	nt	nt	nt
